Results reported in PubChem BioAssay (Tox21).
Inconclusive results are not listed. A call without a number means that no potency is given here. A number with no mark means an inactive call. Calls of active or inactive are those of the source. Calls come from the whole dose curve; as a rule, active = well fitted cell-killing curve with a large enough effect in the repeat runs; inconclusive = weak or mixed curves; inactive = no such curve, though single readings can be large or run the other way.

Assay: qHTS assay to identify small molecule antagonists of the androgen receptor (AR) signaling pathway - cell viability counter screen (AID 743033; note: nearly all actives have a fitted effect of over 45% in size)
Conditions: AR-bla HEK293 viability, CellTiter-Glo luminescence, 16 h; series mostly up to 58.5 µM
From the text: National Center for Advancing Translational Sciences [NCATS]
NIH Chemical Genomics Center [NCGC]
U.S. Environmental Protection Agency [EPA]
National Institutes of Environmental Health Sciences [NIEHS]
National Toxicology Program [NTP]
U.S. Food and Drug Administration [FDA]
Androgen receptor (AR), a nuclear hormone receptor, plays a critical role in AR-dependent prostate cancer and other androgen related diseases. Endocrine disrupting chemicals (EDCs) and their interactions with steroid hormone receptors like AR may cause disruption of normal endocrine function as well as interfere with metabolic homeostasis, reproduction, developmental and behavioral functions. To identify the compounds that inhibit AR signaling, GeneBLAzer AR-UAS-bla-GripTite cell line (Invitrogen, Carlsbad, CA, USA) containing a beta-lactamase reporter gene under control of an Upstream Activator Sequence (UAS) stably integrated into HEK293 cells was used to screen the Tox21 10K compound library. The cytotoxicity of the Tox21 compound library against the AR-bla cell line was tested in parallel by measuring the cell viability using CellTiter-Glo assay in the same wells.
Tox21 Assay Protocol Summary:
AR-bla cells were dispensed at 2,000 cells/5 uL of assay medium per well into black wall/clear-bottom 1536-well plates using a Multidrop Combi (ThermoFisher Scientific, Waltham, MA) dispenser. After the assay plates were incubated at a 37C and 5% CO2 for 4 hr, 23 nL of compounds dissolved in DMSO, positive controls or DMSO only was transferred to the assay plate by a Pintool station (Kalypsys, San Diego, CA), followed by addition of 1 uL of agonist (R1881) in culture medium using a Bioraptr Flying Reagent Dispenser (FRD) workstation (Beckman Coulter, Indianapolis, IN, USA). The plates were incubated at a 37C and 5% CO2 for 16 h. After 1 uL of LiveBLAzerTM B/G FRET substrate was added using a Bioraptr FRD, the plates were incubated at room temperature for 2 h and fluorescence intensity was measured by an Envision plate reader (PerkinElmer, Shelton, CT). For cell viability readout that measures cytotoxicity, 4 ul/well of CellTiter-Glo reagent was added into the assay plates using a Bioraptr FRD. After 30 min incubation at room temperature, the luminescence intensity in the plates was measured using a ViewLux (PerkinElmer) plate reader.
Potency is the fitted concentration of half-maximal effect.

Row | Compound | Potency | activity change, negative = cytotoxicity
1 | Cc1oncc1C(=O)Nc1ccc(C(F)(F)F)cc1 | 54.9 µM (active) | 
2 | Cc1nc2ccccn2c(=O)c1CCN1CCC(C(=O)c2ccc(F)cc2)CC1 | inactive | 
3 | Cc1cc(OI)c(C(C)C)cc1-c1cc(C(C)C)c(OI)cc1C | inactive | 
4 | C[Si]1(C)O[Si](C)(C)O[Si](C)(C)O1 | inactive | 
5 | CCn1nc(C)c2c1C(=O)NCC(c1ccc(O)cc1)=N2 | inactive | 
6 | Cc1c(C(=O)NN2CCCCC2)nn(-c2ccc(Cl)cc2Cl)c1-c1ccc(Cl)cc1 | inactive | 
7 | c1cnc2c(n1)CCCC2 | inactive | 
8 | CCCOC(=O)c1ccc(N)cc1 | inactive | 
9 | Cc1cc(O)c2c(O)c3c(O)cccc3cc2c1 | inactive | 
10 | CC1=C(/C=C/C(C)=C\C=C\C(C)=C\C(=O)O)C(C)(C)CCC1 | inactive | 
11 | CC(=O)Oc1ccc(C(=C2CCCCC2)c2ccc(OC(C)=O)cc2)cc1 | inactive | 
12 | CC(=O)CC(c1ccc([N+](=O)[O-])cc1)c1c(O)c2ccccc2oc1=O (stereo not given) | inactive | 
13 | CC1(C)O[C@@H]2C[C@H]3[C@@H]4CCC5=CC(=O)C=C[C@]5(C)[C@H]4[C@@H](O)C[C@]3(C)[C@]2(C(=O)CO)O1 | inactive | 
14 | CCC1(C)CC(=O)NC1=O (stereo not given) | inactive | 
15 | COC(=O)CC(=O)C(C)(C)C | inactive | 
16 | CNC(=O)N(c1ccccc1)c1ccccc1 | inactive | 
17 | CO[C@H]1O[C@H](CO)[C@@H](O)[C@H](O)[C@H]1O | inactive | 
18 | CCOC(=N)CC(=O)OCC | inactive | 
19 | O=c1[nH]c2ccc(S(=O)CCN3CCC(Cc4ccc(F)cc4)CC3)cc2o1 (stereo not given) | inactive | 
20 | O=C(CCCN1CCC(O)(c2ccc(Br)cc2)CC1)c1ccc(F)cc1 | inactive | 

Row | Compound | Potency | activity change, negative = cytotoxicity
21 | CC[C@H](NC(=O)c1cc(F)ccc1NS(=O)(=O)c1cccc2cccnc12)c1ccccc1 | inactive | 
22 | Nc1nc(Cl)nc2c1ncn2[C@@H]1O[C@H](CO)[C@@H](O)[C@@H]1F | inactive | 
23 | CCCOC(=O)c1ccc(C(=O)OCCC)nc1 | inactive | 
24 | CC(C)(C)C(=O)O | inactive | 
25 | O=S1OCCO1 | inactive | 
26 | COc1cc2ncnc(Nc3ccc(F)c(Cl)c3)c2cc1OCCCN1CCOCC1 | inactive | 
27 | CCCCOC(=O)CCS | inactive | 
28 | CCOC(=O)OCC | inactive | 
29 | Cc1cc(O)c(C(C)C)cc1Cl | inactive | 
30 | CC(=O)[C@H]1CC[C@H]2[C@@H]3C[C@H](C)C4=CC(=O)CC[C@]4(C)[C@H]3[C@@H](O)C[C@]12C | inactive | 
31 | CC1=C(C=O)C(C)(C)CCC1 | inactive | 
32 | NC(=O)Nc1ccc(Cl)c(Cl)c1 | inactive | 
33 | CC(=N\O)/C(C)=N/O | inactive | 
34 | CC1=NN(c2ccc(C(=O)O)cc2)C(=O)C1 | inactive | 
35 | O=C(O)c1cccnc1C(=O)O | inactive | 
36 | CC(C)=CC=O | inactive | 
37 | O=[N+]([O-])c1cccc(S(=O)(=O)NCCNS(=O)(=O)c2cccc([N+](=O)[O-])c2)c1 | inactive | 
38 | C1COCO1 | inactive | 
39 | [O]=[Bi] |  | -10.1% [at 7.04 µM]
40 | O=C(/C=C/c1ccccc1)OCCCc1ccccc1 | inactive | 
